# High-throughput results as filed in PubChem.
# SW480 rerep = A quantitative high throughput screen for small molecules that induce DNA re-replication in SW480 colon adenocarcinoma cells. SW480 DNA re-replication, Hoechst DNA content imaging, 48 h. Potency, µM (series often up to 46.1 µM), without a hit: at the highest dose re-replication activation, hits mostly activators. actives 1.8% (n = 340,000). AID 624297, 2012; note: % of control where 0% means no effect; nearly all actives have a fitted effect of over 55% in size
#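 Treated cells incubate 48 hr (37 C, 5% CO2), are stained 40 min with Hoechst, and nuclear fluorescence is enumerated; a rise in nuclei with high DNA signal marks re-replication.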
# MCF10A rerep = A quantitative high throughput screen for small molecules that induce DNA re-replication in MCF 10a normal breast cells | MCF 10A DNA re-replication, Hoechst nuclear intensity, 48 h | Potency, µM (highest dose often 46.1 µM), for inactives: at the highest dose activity, positive = re-replication, actives largely listed as activators | actives 2.9% (n = 350,000); note: % of control where 0% means no effect; nearly all actives have a fitted effect of over 50% in size
# Mito fusion yeast = qHTS Assay for Small Molecule Inhibitors of Mitochondrial Division or Activators of Mitochondrial Fusion | S. cerevisiae fusion-defective mutant growth rescue, CellTiterGlo 48 h | Potency, µM (top dose mostly 46.1 µM), inactives show at the highest dose growth rescue (activation), usual class: activators | actives 0.23% (n = 320,000) | AID 485298, 2010; note: % of control where 0% means no effect; nearly all actives have a fitted effect of over 45% in size
#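 Yeast fusion mutant, YPEG (non-fermentable carbon), compound, 48 h at 37C non-permissive; CellTiterGlo added, 10 min RT, luminescence read. Rescued growth = division inhibition.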
# a7 integrin act = qHTS for Activators of Integrin-Mediated Alleviation for Muscular Dystrophy. alpha7betagal myoblasts, beta-gal FDG fluorescence, 48 h. AID 624291, 2012. actives 0.064% (n = 350,000). Potency, µM (top dose mostly 38.3 µM), for inactives: at the highest dose activation, usual class: activators;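 note: 100% = response of the positive control SU9516; nearly all actives have a fitted effect of over 60% in size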
#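 alpha7betagal+/- myoblasts (passage 13, 250/well) treated 48 h at 37C with compounds at 1:260 dilution of DMSO stock. Lysed, then beta-galactosidase activity read as FDG fluorescence (ex 480/em 540) after 30 min, with pre-read for autofluorescence.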
# A-T KAP1 phos = qHTS Assay for Identifying a Potential Treatment of Ataxia-Telangiectasia. actives 0.19% (n = 320,000). Potency, µM (highest dose often 57.5 µM), for inactives: at the top dose activation, most hits filed as activators. F2112 A-T fibroblasts, KAP-1 phosphorylation AlphaLISA; neocarzinostatin DNA damage 30 min before lysis; note: % of control where 0% means no effect; nearly all actives have a fitted effect of over 45% in size
#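 hTERT-immortalized A-T patient fibroblasts (F2112), 500 cells/well in OPTI-MEM, 1% FBS, got compounds for 60 min, then NCS for 30 min at 37C. Lysates were then assayed for phospho-KAP-1 by AlphaLISA (anti-pKAP1 donor, anti-KAP1 acceptor beads), 6 hr at 25C.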
# Numbers without * were called inactive; ? = inconclusive; nt = no result given; [ ] = another dose, or the depositor's remark. This is a sample that favours compounds with a hit; in the whole collection about 4.2% have one here. Calls come from the whole dose curve; as a rule, active = well fitted activation curve with a large enough effect; inconclusive = small, poorly fitted or top-dose-only effect; inactive = no such curve, though single readings can be large or run the other way. Potency is the fitted concentration of half-maximal effect.
SMILES,SW480 rerep,MCF10A rerep,Mito fusion yeast,a7 integrin act,A-T KAP1 phos
Cn1nnnc1Sc1ncnc2scc(Br)c12,4.6µM*,3.7µM*,nt,nt,7%
Cc1nc(N)c(C#N)c(-c2cccnc2)c1-c1ccccc1,-6%,26%,-4%,-16%,-20%
CC(C)=C1C2CCC1C1C(=O)N(NC(=O)COc3ccc(Cl)c(C)c3)C(=O)C21 (stereo not given),20%,13%,?,8%,-6%
COc1ccc2[nH]c3c4c(ccc3c2c1)C(=O)C=CC4=O,3.3µM*,?,-8%,-69%,-11%
CC(/C=C/c1ccc(C)o1)=C\C(=O)O,9%,23µM*,5%,24%,12%
CC12CCC(O)CC1=CCC1C2CCC2(C)c3[nH]ncc3CC12 (stereo not given),?,15µM*,nt,-16%,nt
O=C(NN1C(=O)/C(=C/C=C/c2ccccc2)SC1=S)c1ccncc1,-2%,18µM*,-2%,-41%,-3%
C[C@@H]1CCCCO[C@H](CN(C)C(=O)c2ccccc2)[C@@H](C)CN([C@H](C)CO)C(=O)c2cc(NC(=O)c3ccncc3)ccc2O1,nt,nt,nt,-1%,nt
COc1ccc(N2CCN(CNC(=O)c3ccccc3)CC2)cc1,-1%,0.92µM*,-3%,-1%,-8%
CN(Cc1ccccc1)C(=O)c1cccc(NC(=O)Cc2cccc([N+](=O)[O-])c2)c1,2%,-4%,nt,-15%,-1%
CC(C)(C)OC(=O)NCCCCCNC(=O)c1[nH]cnc1C(=O)N[C@@H](Cc1ccccc1)C(=O)OCc1ccccc1,?,13µM*,-1%,-47%,-1%
COc1ccc(CC(=O)Nc2ccccc2N2CCCC2)cc1,?,-1%,-2%,3%,-2%
COc1ccc2c(-c3ccccc3)cc3nnnn3c2c1,132%,2.6µM*,26%,-10%,8%
O=C(CCNC(=O)c1ccc([N+](=O)[O-])cc1)Nc1cc(C(F)(F)F)ccc1N1CCOCC1,nt,nt,nt,-15%,nt
O=C(CN1CCc2ccccc2C1)Nc1ccccc1Cl,-1%,8%,5%,22%,40%
NS(=O)(=O)c1ccc(CCN2C(=O)/C(=C\c3ccc(Cl)cc3)SC2=S)cc1,?,10µM*,-10%,-26%,-1%
OC(CNc1ccnc2cc(Cl)ccc12)CNC1CCCCC1 (stereo not given),23µM*,?,nt,-54%,nt
CCOc1ncccc1C(=O)NCc1ccccc1Cl,?,0.92µM*,5%,30%,24%
Cc1n[nH]c(=S)n1/N=C/c1ccc(OCc2ccc(Cl)cc2)cc1,-10%,12%,-14%,0%,16%
CCc1cc2c(=O)n(Cc3ccco3)c(SCc3c(C)noc3C)nc2s1,2.6µM*,3.3µM*,16%,-51%,10%
Nc1c(N=Nc2ccccc2F)c(=O)[nH]n1-c1ccccc1,-2%[9.22 µM],12%,-3%,6%,-5%
CN(Cc1ccccc1F)c1nc(-c2cccs2)nc2ccccc12,?,13µM*,?,-25%,16%
COc1ccc(CCNC(=O)c2ccc(-c3ccc([N+](=O)[O-])cc3Cl)o2)cc1,3%,?,?,-7%,5%
N#CCC(=O)Nc1nc(-c2ccc3c(c2)OCCO3)cs1,?,23µM*,3%,-8%,0%
COC1=C(c2ccccc2)C(=O)c2ccccc2C1=O,?,?,-12%,-64%,10%
SMILES,SW480 rerep,MCF10A rerep,Mito fusion yeast,a7 integrin act,A-T KAP1 phos
CCn1c(CCl)nc2cc(S(=O)(=O)N3CCOCC3)ccc21,15µM*,?,nt,-51%,2%
S=C1NCCN1CC1CCN(CCC23CC4CC(CC(C4)C2)C3)CC1,12%,?,nt,-8%,nt
CN[C@H]1C[C@H]2c3[nH]c4ccccc4c3CCN2C(=O)[C@H]1[C@H](C)O,nt,nt,nt,-5%,nt
Cc1nc(SCC(=O)N2CCC(Cc3ccccc3)CC2)[nH]c(=O)c1C,-6%,?,0%,0%,12%
COc1ccc(N2c3ccccc3CN(Cc3ccccc3)[C@@H](C)[C@H]2Cc2cccnc2)cc1,nt,nt,nt,-34%,nt
O=C(NCCN1CCOCC1)c1ccncc1,1%,-1%,0%,11%,4%
COc1ccc([C@H]2C[C@@H](O)[C@H](n3cc(C4CC4)nn3)CN2C(=O)c2cccs2)cc1,nt,nt,nt,4%,nt
CCOC(=O)c1c(CSC(=N)N)n(-c2ccc(Br)cc2)c2cc(Br)c(OC(C)=O)cc12,?,10µM*,1%,3%,-8%
COc1ccc2c(c1)CCCC(Br)C2=O (stereo not given),18µM*,?,nt,-45%,nt
C[C@]12C=C[C@H](O)CC1=CCC1C2CC[C@@]2(C)C1CCC21OCCO1 (stereo not given in full),?,21µM*,nt,-18%,12%
COC(=O)CCC(=O)Nc1sc(C)c(C)c1C(N)=O,-5%,-1%,-3%,4%,2%
Cc1cc(C)c(CN2CCN(CCCn3cnc(C(=O)Nc4ccc(C)c(C)c4)n3)CC2)c(C)c1,7.3µM*,?,nt,-44%,nt
O=C(NCCS(=O)(=O)N1CCN(C(=O)c2ccco2)CC1)c1ccccc1,nt,nt,nt,10%,nt
COc1ccc(CCc2cc(OC)c(OC)c(OC)c2)cc1,?,1.8µM*,nt,7%,nt
CCCn1c(=N)c(C(=O)NC2CCCC2)cc2c(=O)n3cccc(C)c3nc21,6.5µM*,2.9µM*,5%,-33%,7%
COc1ccc(C(=O)NC(=S)Nc2cccc(S(=O)(=O)N3CCOCC3)c2)cc1,?,16µM*,2%,0%,-3%
O=C(NCc1ccc(F)cc1)C1CCCN1S(=O)(=O)c1ccccc1C(F)(F)F (stereo not given),-11%,-5%,2%,-13%,2%
COC(F)(F)C(Cl)Cl,2%,-5%,nt,nt,nt
COc1ccc(C(=O)N/N=C(\Cc2ncc[nH]2)c2ccccc2)cc1,9.2µM*,?,3%,-24%,-1%
Nc1ccc2nn(-c3ccccc3)nc2c1,15µM*,18µM*,2%,5%,30%
